# In the library only some 1.1% were active in any assay of this set; here they are far more common.
# 3CLpro inhibitor: SARS-CoV 3CLpro protease inhibition | P0C6X7 | recombinant SARS-CoV 3CLpro, quenched FRET peptide cleavage | inhibition, % at 6 µM | 0.14% of 290,000 active | AID 1706; in the data active = inhibition above about 12%
# BJeLR lethal: kills HRASV12-expressing BJeLR cells; BJeLR (HRASV12) viability, CellTiter-Glo ATP luminescence, 48 h; inhibition, % (concentration not given with the values); 0.17% of 300,000 active; AID 1554; in the data active = inhibition above about 50%
# PrPC surface inh: cell surface PrPC inhibition, primary TR-FRET screen; 0.43% of 370,000 active; AID 720596; TR-FRET read-out; P04156; inhibition, % at 13.8 µM; in the data active = inhibition above about 24%; also: 0% = median of the test wells and 100% = reference compound wells
# VHR inh abs: blocks human VHR1 dual specificity phosphatase | inhibition, % at 13.3 µM | 0.52% of 290,000 active | P51452 | AID 1654 | recombinant VHR phosphatase, pNPP absorbance; in the data active = inhibition above about 50%
# Target sequence (P51452 whole entry, looked up): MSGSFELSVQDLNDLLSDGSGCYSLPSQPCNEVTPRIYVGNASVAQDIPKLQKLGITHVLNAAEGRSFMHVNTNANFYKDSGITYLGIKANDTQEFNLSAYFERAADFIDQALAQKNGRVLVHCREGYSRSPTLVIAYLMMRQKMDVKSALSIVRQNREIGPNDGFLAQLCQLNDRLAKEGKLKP
# Active calls of the source: *; . = no result given.
SMILES,3CLpro inhibitor,BJeLR lethal,PrPC surface inh,VHR inh abs
CC(C)NC(=O)c1cc(C2CCCCN2S(=O)(=O)c2ccc(C#N)cc2)on1 (stereo unspecified),.,.,-1,.
CCC(=O)N1CCc2cc(Br)c(S(=O)(=O)CCC(=O)NCCc3ccccc3)cc21,.,.,2,.
COc1cccc(NC(=O)NNS(=O)(=O)c2ccc(OC)cc2OC)c1,-2,2,7,50*
S=C(Nc1ccc(N2CCOCC2)cc1)Nc1ccc2nc(-c3ccco3)c(-c3ccco3)nc2c1,-1,8,-22,50*
CCOC(=O)[C@]12Cc3c(cc(OC)c(OC)c3OC)[C@H]1N(C1CCCCC1)C(=O)c1ccccc12,.,.,32*,.
c1cc(-c2sc(-c3ccncc3)c(-c3ccncc3)c2-c2ccncc2)ccn1,1,11,-1,53*
CC(=O)c1c(C)[nH]c(C(=O)N2CCN(c3ccccn3)CC2)c1C,-7,0,-2,57*
CCOC(=O)c1c(CSC(=N)N)n(-c2ccc(C)cc2)c2cc(Br)c(OC(C)=O)cc12,5,84*,10,41
Cc1ccc(C(=O)COC(=O)c2ccco2)cc1C,-6,5,1,14
Clc1ccc2nc(-c3ccco3)c(Cc3ccsc3)n2c1,.,.,-3,.
COc1cc(/C=C(\C#N)c2nc(-c3cc4ccccc4oc3=O)cs2)ccc1O,6,-15,-1,18
Cc1ccc(Cl)cc1N1CCN(C(=O)c2ccc3c(c2)CCN3S(C)(=O)=O)CC1,-3,1,1,57*
COC(=O)[C@H](CC(C)C)NC(=O)CC[C@H]1O[C@@H](n2ccc(=O)[nH]c2=O)[C@H](O)[C@@H]1O,.,.,4,.
Cc1cc(=O)[nH]c(N2CCCNCC2)n1,-3,3,.,54*
O=C1/C(=C/c2ccc(Cl)cc2)SC(=S)N1CCC(=O)N1CCCCC1CCO (stereo unspecified),1,5,-4,-2
O=C(CN1C(=O)C2C3C=CC(C4CC34)C2C1=O)Nc1cccc2ncccc12 (stereo unspecified),7,-3,-7,53*
Cc1cccc(C)c1NC(=S)NC(C)CCc1ccccc1 (stereo unspecified),0,17,7,60*
N#C/C(=C\c1cccc(NC(=O)c2ccccc2Cl)c1)C(=O)NCCc1ccccc1,0,-2,-1,55*
COc1ccc(CC(=O)Nc2ccccc2C(F)(F)F)cc1S(=O)(=O)N1CCOCC1,.,.,-9,.
O=C(CN1CCN(c2ccccc2O)CC1)NC(c1ccccc1)c1ccccc1,-3,7,-7,18
O=C(COC(=O)C12CC3CC(CC(C3)C1)C2)Nc1nccs1,9,2,2,52*
CCOc1ncccc1C(=O)OC(C)C(=O)Nc1ccc(Cl)cn1 (stereo unspecified),.,.,0,.
Cc1ccc(-c2cc(-c3ccccc3)nc(Cl)n2)cc1,-3,2,1,30
COc1ccc(C2=NC(CO)(CO)CO2)cc1,5,-4,12,21
c1ccc(CSc2ccc(-c3ccco3)nn2)cc1,3,12,15,16
SMILES,3CLpro inhibitor,BJeLR lethal,PrPC surface inh,VHR inh abs
Cc1ccc2nc(-c3cccnc3)cc(C(=O)Nc3ccc(F)cc3C)c2c1,4,-6,5,53*
CC(=O)Nc1cc(OC(C)=O)c2nonc2c1OC(C)=O,37*,.,17,8
S=c1[nH]ncn2c1cc1oc3ccccc3c12,-1,1,97*,-15
O=C(N/N=C/c1ccccc1)c1cc(-c2ccc3c(c2)OCO3)n[nH]1,4,-8,-3,13
CC1=CC(=O)C=C(C)C1=NOS(=O)(=O)c1ccccc1,2,82*,-6,-29
O=C(O)C[C@H](O)C[C@H](O)/C=C/c1c(C2CC2)nc2ccccc2c1-c1ccc(F)cc1,.,53*,.,.
COc1ccccc1C(=O)Nc1nc(-c2ccc(S(=O)(=O)N3CCOCC3)cc2)cs1,-6,8,25*,24
CCOc1ccc(-n2c(SCC(=O)c3ccc4ccccc4c3)nnc2-c2ccco2)cc1,.,.,-2,.
CCCc1nc(SCC(=O)N2CCCCCC2)c2c(=O)n(C)c(=O)n(C)c2n1,-3,-5,.,-20
CSc1ccc(C(=O)C2CCCN(Cc3cccnc3)C2)cc1 (stereo unspecified),5,-1,-4,58*
COCCN(C(=O)c1ccc(N(C)S(=O)(=O)c2ccc(C)cc2)cc1)c1c(N)n(CC(C)C)c(=O)[nH]c1=O,.,.,1,.
CN(C)c1ccc2nc3ccc(=[N+](C)C)cc-3sc2c1,-4,.,-24,11
Cc1ccc2nc3c(c(N)c2c1)CCN3C,-6,-1,-12,58*
O=C(CN1CCCC1)NC(c1ccccc1)c1ccccc1,-2,-2,-5,51*
CCn1cc(/C=C(\NC(=O)c2ccc(OC)c(OC)c2)C(=O)N2CCN(C)CC2)c2ccccc21,-3,-5,-13,57*
CCOc1ccc(C(=O)NCC(=O)NCCSc2ccc(Br)cc2)cc1OCC,.,.,-6,.
CC1CCCCN1CCCNC(=O)c1ccc(N2CCCC2=O)cc1 (stereo unspecified),-4,-2,6,17
CCn1ncc(CN2CCC(Oc3ccc(C(=O)N4CCCC4)cc3)CC2)c1C,1,13,-1,8
CCC(C)c1ccccc1N1CC(C(=O)NCCCn2nc(C)cc2C)CC1=O (stereo unspecified),.,.,-3,.
Cc1ccc(S(=O)(=O)NC[C@@H]2C[C@H](c3ccccc3)ON2S(=O)(=O)c2ccc(C)cc2)cc1,.,.,6,.
O=C(CSc1ncnc2sc3c(c12)CCCC3)c1ccccc1,1,4,-4,-9
O=C(NC1CCCC1)C1CCN(C(=O)NCc2ccccc2)CC1,-2,14,1,54*
CC(C)=C[C@H]1C[C@H](C)[C@H]2CC[C@H](C)c3c(O[C@@H]4O[C@@H](C)[C@@H](O)[C@@H](O)[C@@H]4O)c(O)c(C)c1c32,.,.,-4,.
CN(C)CCNC(=O)c1cc2c(s1)-c1ccc(Cl)cc1SC2,2,79*,-5,-20
CC[C@@]1(O)C(=O)OCc2c1cc1n(c2=O)Cc2cc3c(N)cccc3nc2-1,.,78*,10,4
CCN1Cc2nnn(Cc3ccccc3)c2-c2cc(F)ccc2S1(=O)=O,.,.,-6,.
O=C1CN(C(=O)CNCc2ccccc2)c2ccccc2N1,0,-9,-4,52*
COc1ccc(CC(NC(C)=O)C(=O)NC2CCN(C(=O)c3ccncc3)CC2)cc1OC (stereo unspecified),1,0,8,-5
[O-]c1ccccc1-[n+]1c(-c2ccccc2)cc(-c2ccccc2)cc1-c1ccccc1,.,63*,-5,.
O=C(NCc1cccnc1)c1csc([C@@H]2O[C@H](CO)[C@H](O)[C@H](O)[C@H]2O)n1,.,.,-1,.

# Source: PubChem
